Reference: ChEMBL document CHEMBL4513216, “Probing the Open Global Health Chemical Diversity Library for Multistage-Active Starting Points for Next-Generation Antimalarials” (ACS Infect Dis, 2020)
The campaign covered roughly 69,000 compounds. About 8,600 (12%) showed an effect of 50% or more. Shown is part of a subset that was picked to be rich in strong results.

system: Plasmodium berghei; assay: Screen against P. berghei liver stage (PbLuc), transformed with Luciferase, at 10uM; assay type: functional, HepG2; details: tested at 10 uM

Structure (SMILES) | INHIBITION [%]
CC(C)CN1CC(C(=O)NCCNc2ncccn2)CC1=O (stereo not given) | 21.6
Cc1ccc(CN2CCc3ncnc(-c4cccnc4)c3CC2)o1 | 13.7
C[C@@H]1CN(C(=O)C2(Cn3cccn3)CC2)C[C@@]1(O)C1CCC1 | 9.845
CN(C)C(=O)[C@@H]1CCO[C@@H]2CCN(Cc3ccccc3)C[C@@H]21 | -11.5
c1ccc(OCCCN2CCN(c3ccc4nncn4n3)CC2)cc1 | 86.1
COc1ccc(CNCc2c(C(C)C)nn(C)c2N(C)C)cn1 | 19.2
Cc1ccc(CN(C)Cc2ncc(C(C)(C)C)o2)o1 | 46.4
COCCNC(=O)c1cc2c(s1)CCN2S(C)(=O)=O | 6.55
CN(C)C(=O)CN1C[C@H]2CC[C@@H](C1)N(C(=O)CCCn1cncn1)C2 | 8.07
CC(NC(=O)Nc1cccnc1N1CCCC1)c1ccn(C)c1 (stereo not given) | 62.6
Cc1ccc(S(=O)(=O)NC[C@H]2OC[C@@H](NCc3cccnc3)[C@@H]2O)cc1 | 57
CC(C)n1[nH]c(=O)c2c1NC(=O)CSC2c1ccc(OCC(N)=O)cc1 (stereo not given) | 6.83
Cc1nn2c(N3CCC(O)C3)cc(-c3ccccc3)nc2c1C (stereo not given) | 38.5
CCN(CC)C(=O)C1CCC2(CCNCC2)CO1 (stereo not given) | 2.79
FC(F)COc1ccccc1NCc1nnsc1Cl | 8.9
CCOC(=O)c1sc2ccsc2c1CNC(=O)COC | 19.933
CCn1c(NCC2CCCO2)nc2c(C)nn(C)c2c1=O (stereo not given) | 25.8
Nc1ccc(C(=O)N2C[C@H]3CC[C@@H](C2)N(Cc2ccccc2)C3)cn1 | -20.8
CC(=O)NCC(=O)N1CC[C@H](OCC2CC2)[C@@H]1Cc1cccnc1 | 4.92
Cc1nc(CN2CCCC(NCc3ccc4ccccc4c3)C2)no1 (stereo not given) | 41.5
c1ccc(-c2nnn3c2COC(CNCc2ccccn2)C3)cc1 (stereo not given) | 51.2
CC(C)=CCN1CCOC(Cn2cccn2)C1 (stereo not given) | 19.5

Structure (SMILES) | INHIBITION [%]
OC(CNC1CCOCC1)c1cccc(OCc2ccccc2)c1 (stereo not given) | 46.1
Fc1ccc2c(c1)C1(CCNCC1)CC2OCC1CC1 (stereo not given) | -5.63
O=C(CCC1CCCN(S(=O)(=O)C2CC2)C1)Nc1ccc(Cl)cc1 (stereo not given) | 28
Cc1cc(OC(F)F)c(C(=O)N2CCC(CN(C)C)CC2)s1 | -9.44
Cn1cccc1C(=O)NCc1cnc2n1CCN(CC1CC1)C2 | -13
Cc1sc(C(=O)O)cc1S(=O)(=O)Nc1c(F)cccc1-n1cccn1 | -28.8
O=C(c1ccoc1)N1CC[C@@H]2[C@@H](CC1)OCCN2c1cccnc1 | 45.8
Cc1nnc([C@]23COC[C@H]2CN(Cc2cnn(C)c2)C3)o1 | 23.1
Cc1cccc(C(=O)N2CCc3ncnc(C4CCOC4)c3CC2)n1 (stereo not given) | 15.9
CC(=O)Cn1ncc(N2CCOCC2)cc1=O | -10.5
CC(C)(C)c1cn(CC2CCCN(c3cnc4ccccc4n3)C2)nn1 (stereo not given) | 89.6
O=C(C1CC1)N1CCN(Cc2ccncc2)c2ncccc2C1 | 5.56
O=C(Cn1cccnc1=O)NC(Cc1ccsc1)c1cccnc1 (stereo not given) | 14.7
O=C(c1cccnc1Oc1ccc(Cl)cc1)N1CC[C@@H](O)C1 | 11.5
O=C(C[S+]([O-])Cc1ccc(F)cc1Cl)NC1CCCC1 (stereo not given) | 66.7
CCc1nc(C2CCCN2C(=O)c2ccc3c(c2)nc(C)n3C)no1 (stereo not given) | -8.3
FC(F)(F)c1ccc2nc([C@H]3CCN(C4CCCCC4)C3)[nH]c2c1 | 73.7
O=C(c1cccc(F)c1)N1CC[C@@H]2CN(c3ncccn3)CCO[C@@H]2C1 | 48.6
CN(CCSc1nncn1C(C)(C)C)c1ccccc1 | -9.8
Nc1ncccc1C(=O)NCc1cccc(Br)c1 | 68.9
Cc1ccc(-c2nc(CC(=O)N3CCN(c4cnccn4)CC3)cs2)o1 | -11.4
Cc1noc2ncc(C(=O)N3CCCC3c3ccsc3)cc12 (stereo not given) | -7.35

Structure (SMILES) | INHIBITION [%]
Cc1noc(COCC(=O)Nc2cc(C)c(Br)cn2)n1 | -21.8
CCOC(=O)c1sc2ccsc2c1CNC(=O)CCOC | 61.6
CC(C)N(C)Cc1cnc2n1CCN(C(=O)Cc1cccs1)C2C (stereo not given) | -18.5
c1cncc(CNCc2cccs2)c1 | 6.26
CN(C)Cc1nn(C)c2c1CCN(C(=O)c1cccnc1)C2 | 17.4
CC(C)NC(=O)N1CCC2(CC(=O)N(c3ccsc3)C2)C1 (stereo not given) | 48.2
COc1ccc2[nH]cc(C(=O)N3C[C@@H](O)[C@H](N4CCCC4)C3)c2c1 | 11.8
COCCn1ccc(NC(=O)CNC(=O)CC(C)(C)C)n1 | 34.9
CN(C)C(=O)CN1CCc2ncnc(C3CC3)c2CC1 | 48.4
Cn1c(CCNc2nccnc2C#N)nc2cc(Cl)ccc21 | 32.3
CCOCC1CN(S(=O)(=O)c2ccccc2)Cc2nccn2C1 (stereo not given) | 34
CN1CC(=O)N(c2ccccc2)CC12CCN(Cc1nccn1C)C2 (stereo not given) | 7.31
NC1CCN(C2CCN(c3ccc(-c4ccco4)cc3)CC2)CC1 | 65
CNC(=O)c1cc(C)ccc1NCc1cn2cc(C)ccc2n1 | 29.6
COC(=O)[C@@H]1CCCN1C(=O)c1cn(CCCc2ccccc2)nn1 | 2.4
CC(C)c1cc(=O)[nH]c(-c2ccccc2CN2CCC(C)(C)C2)n1 | 29.4
COc1ccc(NC(=O)c2ccc(CN3CC[C@H](O)C3)cc2)c(OC)n1 | 26.7
O=C(NCCC1CCN(CC(F)(F)F)CC1)C1CCCOC1 (stereo not given) | -10.3
CCC(C)(C)CC(=O)NC(C)C(=O)Nc1ccc(-n2cncn2)cc1 (stereo not given) | 26
CN(CCc1ccncc1)Cc1nccn1Cc1ccccc1 | 11.6
CN1Cc2ccccc2N(CC(O)C(F)(F)F)CCC1=O (stereo not given) | 18.4
Cc1nc2n(n1)CC(NCCC(=O)Nc1cc(C)on1)CC2 (stereo not given) | -3.2

Structure (SMILES) | INHIBITION [%]
CSCCC1c2nc[nH]c2CCN1Cc1cc(Cl)ccc1O (stereo not given) | 70.6
CCc1nc(CCNS(=O)(=O)c2cccc(C(=O)N(C)CC)c2)cs1 | 55.4
CCNC(=O)[C@@H]1C[C@@H](N)CN1Cc1ccc2cccc(Cl)c2n1 | 11.9
Cc1ccc(CN2CC[C@H]3OCC[C@@H](C(=O)NC4CC4)[C@@H]3C2)o1 | 23.9
CN(C)C(=O)c1ccc(C2CCCN2C(=O)c2ccccc2N(C)C)s1 (stereo not given) | 39.1
CCCc1nn(Cc2csc(C(C)C)n2)c(=O)o1 | 29.4
Clc1ccc(CN2CCCC(Cn3cncn3)C2)c2ncccc12 (stereo not given) | 35.1
Cc1nc(C)c(CC(=O)NCc2ccc(F)cc2)s1 | -2.39
CCC(NC(=O)C1CCN(S(C)(=O)=O)CC1)c1ccc(C)cc1C (stereo not given) | 88
CCN(C)S(=O)(=O)NC(C)c1cnc(N(C)C2CCCCC2)nc1C (stereo not given) | 63.1
Cc1noc(C2(C)CCCN(C(=O)c3cccnc3)C2)n1 (stereo not given) | 25.6
CN(C)C[C@@H]1CN(C(=O)c2cc(-c3ccccc3)n[nH]2)C[C@@H]1CO | 43.9
CCOC1CCN(C(=O)NCCN(C)C(=O)OC(C)(C)C)CC1 | 58.2
CCc1cc(-c2cc[nH]n2)nc(N2CCCC2)n1 | 14.6
CCOC1COC2(CCN(S(=O)(=O)c3cccc(C)c3)CC2)C1 (stereo not given) | 27.6
CCn1ccnc1CN1CCCN(C(=O)c2ccnn2C)CC1 | 16.45
OCC1CCCN(Cc2c(C3CCCC3)[nH]c3ncccc23)C1 (stereo not given) | 69.3
O=C(c1cnc(-c2cccnc2)nc1)N1CCSCC1 | 51.9
Cc1cnc(CN(Cc2ccccc2)CC(O)c2cccs2)cn1 (stereo not given) | -34.7
CN(C)[C@H]1CCCCN(C(=O)CCc2csc(N)n2)C1 | 16.8
O=C(N[C@@H]1CCC[C@@H](N2CCCC2)[C@@H]1O)c1cc2ccccc2[nH]1 | 48.4
CN(C)CC1CN(Cc2nc(-c3ccccn3)no2)CCO1 (stereo not given) | -11.4

Structure (SMILES) | INHIBITION [%]
Cc1nn(C)c2c(NCCCn3cccn3)ncnc12 | -43.4
Clc1cc(CN2CCCN3CCCC3C2)c2ncccc2c1 (stereo not given) | 55
O=C(Nc1ccccc1C(=O)NCCN1CCOCC1)c1ccco1 | 38.7
CC(C)CC(=O)N1CC[C@@H]2[C@H](CC1)N(Cc1cccnc1)CCS2(=O)=O | 20.4
CCOCCCNc1cc(C)nn2cnnc12 | 25.3
CN(CC1COc2ccccc2O1)C(=O)CCn1cncn1 (stereo not given) | 44.05
O=C(NCCN1CCCC1)c1cc2c(s1)CCN2C(=O)c1ccccc1 | -28
CC(C)N(Cc1ccccn1)S(=O)(=O)N1CCCC1c1ccco1 (stereo not given) | 7.515
Cc1csc(N2CCN(Cc3ccccn3)CC2C)n1 (stereo not given) | 2.3
Cc1cccc(S(=O)(=O)N2CCC3(CC2)CC(N(C)C)CO3)c1 (stereo not given) | 72
CC(=O)Nc1nc(C(=O)N2CCCC(n3cncn3)C2)cs1 (stereo not given) | 67.6
CN(Cc1ccsc1)C(=O)CN1CCCCC1Cn1cccn1 (stereo not given) | -96.9
O=C(CN1CCC(Nc2ncccn2)CC1)Nc1ccccc1 | 66.1
COc1ccccc1C(C)CC(=O)N1CCCS1(=O)=O (stereo not given) | -6.7
COc1ccccc1CNC(=O)C[S+]([O-])Cc1cc(C)on1 (stereo not given) | -9.19
O=S(=O)(CCOc1ccc(F)cc1)Nc1cnn(CC(F)F)c1 | -6.85
CC(CN1CCOCC1)OC(=O)c1ccccc1I (stereo not given) | 38.9
Cc1noc(C)c1-c1ccc(C2CCCN2C(=O)c2cccnn2)nc1 (stereo not given) | 31.6
CN(C)c1cc(CNCc2cccc3c2OCCO3)ccn1 | 52.1
COc1ccc(N2CCCC3(C2)CN(c2cccnc2)CCO3)cc1 (stereo not given) | 8.85
COc1cc(NC(=O)c2ccc(C)cc2C)c(C(=O)N(C)C)cc1OC | -7.36
Cc1ccn2c(=O)cc(CSCC(=O)Nc3nnc(C(C)C)s3)nc2c1 | 52.5
